Shown are actives, neighbours in structure and some others; about 1.8% of the full set was active somewhere.
GRP78 ERSR act: induces the endoplasmic reticulum stress response in human glioma cells; Potency, µM, without a hit: at the highest dose activation, most hits filed as activators; 420,000 tested, 0.02% active; U87-MG GRP78 promoter luciferase reporter, 16 h; further: potency means the concentration at half of the fitted maximal effect; series mostly up to about 76 µM; % of control where 0% means no effect; nearly all actives have a fitted effect of over 35% in size
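Stably transfected U87-MG human glioma cells carrying a GRP78-based luminescent sensor were seeded at 1000 cells/well, pin-dosed with compounds and incubated 16 h. Luciferase reagent was then added, and end-point luminescence was read after 10 min at room temperature.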
TCR activator: activates T cell receptor signaling. 330,000 tested, under 10 active. Potency, µM (highest dose often 9.22 µM), without a hit: at the top dose activation of IL-2 secretion, actives largely listed as activators. primary human leukocytes, anti-CD3, IL-2 HTRF, 48 h; further: % of control where 0% means no effect
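48 hr co-incubation of compounds, a-CD3 beads and primary human leukocytes; IL-2 quantified homogeneously by HTRF with anti-IL-2 K and d2 conjugates.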
MBNL1 CUG block: MBNL1-poly(CUG) RNA binding inhibition. Q9NR56. TR-FRET MBNL1-His/biotin-(CUG)12 binding, 665/545 ratio. Potency, µM (titrated, usually from 57.5 µM), for the others: top-dose activity change, negative = inhibition, usual class: inhibitors. AID 2675. 280,000 tested, 0.036% active; active means well fitted inhibition curve with a large enough effect in the signal ratio, with a control signal flat, not every such curve was filed as active; inconclusive means small, poorly fitted or top-dose-only effect, or effect the other way, or a change in a side signal; inactive means no such curve, though single readings can be large or run the other way; the % refers to the signal ratio; further: potency means the concentration at half of the fitted maximal effect; on the % scale 0 is the no-effect control and ±100 the full control effect
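Compound titration spanned 92 nM–58 uM against the MBNL1-His/biotin-(CUG)12 complex. After 60 min at room temperature with 5 nM streptavidin-XL665 and 0.055 ng/ul terbium anti-His, ratiometric 665/545 nm emission (Ex 340 nm) normalized to controls.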
Mito fusion yeast: blocks mitochondrial division or promotes mitochondrial fusion | S. cerevisiae fusion-defective mutant growth rescue, CellTiterGlo 48 h | Potency, µM (titrated, usually from 46.1 µM), for the others: at the top dose growth rescue (activation), usual class: activators | 320,000 tested, 0.23% active; further: potency means the concentration at half of the fitted maximal effect; % of control where 0% means no effect; nearly all actives have a fitted effect of over 45% in size
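Luminescent cell viability in 1536-well qHTS format served as the measure of rescued growth in ts fusion-mutant S. cerevisiae cultured on non-fermentable YPEG for 48 hours at 37C.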
ClpP mod: qHTS Assay for Activators of ClpP; ATP-dependent Clp protease proteolytic subunit (Bacillus subtilis (strain 168)), P80244; purified B. subtilis ClpP, FRET peptide cleavage, 20 min; Potency, µM (titrated, usually from 57.5 µM), for the others: at the highest dose activity change, negative = active; 340,000 tested, 1.9% active; active means well fitted falling curve with a large enough effect; inconclusive means small, poorly fitted or top-dose-only effect; inactive means no such curve, though single readings can be large or run the other way; further: potency means the concentration at half of the fitted maximal effect; the source files actives as falling curves though it sought activators and does not explain the sign; nearly all actives have a fitted effect of over 65% in size
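Buffer: 100 mM Tris/HCl pH8, 100 mM KCl, 0.05% low protease BSA, 2.5% glycerol, 0.01% Tween-20. ClpP 10 microg/mL final; 20 min RT; delta FRET normalized to ADEP and DMSO controls.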
AT treatment: potential ataxia-telangiectasia treatments restoring KAP-1 phosphorylation; F2112 A-T fibroblasts, KAP-1 phosphorylation AlphaLISA; neocarzinostatin DNA damage 30 min before lysis; Potency, µM (highest dose often 57.5 µM), inactives show at the highest dose activation, most hits filed as activators; 320,000 tested, 0.19% active; AID 485349; further: potency means the concentration at half of the fitted maximal effect; % of control where 0% means no effect; nearly all actives have a fitted effect of over 45% in size
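ATM-like activity read as KAP-1 phosphorylation via AlphaLISA donor/acceptor antibody pairs after lysis and 6 hr at 25C. Cells were ATM-null patient fibroblasts (F2112, hTERT), dosed 60 min, then exposed to the DSB inducer NCS for 30 min.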
The depositor's hits bear a star; ? = inconclusive; nt = not tested or not shown; ! = repeats disagree; [ ] = dose if it differs, or a comment. Unless noted, the call rests on the fitted dose curve; in most records, active means well fitted curve in the direction sought with a large enough effect; inconclusive means small, poorly fitted or top-dose-only effect, or another doubt; inactive means no such curve, though single readings can be large; an effect the other way counts as inactive or inconclusive.

SMILES	GRP78 ERSR act	TCR activator	MBNL1 CUG block	Mito fusion yeast	ClpP mod	AT treatment
S=C(c1ccc(Br)cc1)N1CCCC1	-3%	5%	-4%	-24%	25µM*	-4%
Fc1ccccc1N1CCN(Cc2nnc(-c3ccc4c(c3)OCO4)o2)CC1	-1%	nt	nt	nt	35µM*	nt
Nc1nc2c3ccccc3nc(C3CC3)n2n1	0%	-5%	-8%	-3%	22µM*	6%
CC(C)(CCCCCCCCCCC(C)(C)CC(=O)O)CC(=O)O	-7%	nt	nt	nt	nt	nt
CCOC(=O)c1nn(-c2ccccc2)c(C(=O)OCC)c1N	0%	-4%	7%	5%	2µM*	5%
CCCCN1CC(C(=O)NCc2ccc(C)cc2)CC1=O (configuration not stated)	-6%	-4%	-13%	-3%	20µM*	4%
CCOC(=O)c1ccccc1NC(=O)N(C(C)C)C1CCN(C(C)=O)CC1	-2%	nt	nt	nt	28µM*	nt
c1cc2c(cc1Cc1cncc(Cc3ccc4c(c3)OCO4)c1)OCO2	-3%	nt	nt	nt	0%	nt
O=C(CN1c2ccccc2Sc2ccccc21)NNC(=S)Nc1ccc(Cl)cc1	-3%	0%	-9%	28%	25µM*	1%
COc1ccc2c(c1)[nH]c1c(=O)n(CCCN3CCOCC3)cnc12	2%	-26%	0%	-1%	-13%	1%
COc1ccc(-c2oc3ccccc3c(=O)c2O)cc1OC	4%	nt	nt	nt	nt	nt
Cc1ccc2nc(NC(=O)CSc3nncc(=O)n3N)sc2c1	-3%	-3%[46.1 µM]	nt	-2%	25µM*	2%
CCC(C)Sc1nc2ccccc2c(=O)[nH]1 (configuration not stated)	7%	5%[46.1 µM]	-6%	6%	25µM*	2%
Cc1ccccc1-c1nnc(SCCOc2ccc3c(C)cc(=O)oc3c2)o1	-2%	6%	-2%	2%	25µM*	0%
O=C(c1cccc(F)c1)N1CCN(c2cccc(Cl)c2)CC1	-2%	-1%	-7%	5%	28µM*	9%
Clc1ccc2nc(-c3ccc(Br)s3)cn2c1	-9%	8%	45%	3%	20µM*	-2%
COc1ccc2[nH]c(C(=O)O)c(CCC(=O)O)c2c1	1%	-1%	2%	-7%	20µM*	-11%
CCCOC(=O)CSc1nc(N)c(C#N)c(-c2ccco2)c1C#N	-3%	0%	nt	nt	25µM*	nt
O=c1[nH]c(NNC(=S)NCc2ccccc2)nc2c1C1(CCCCC1)Cc1ccccc1-2	3%	-3%[46.1 µM]	-17%	-4%	16µM*	3%
O=C1CCN(Cc2cccn2-c2ccccn2)CCN1Cc1ccccc1C(F)(F)F	-3%	nt	nt	nt	nt	nt
COc1cc2nc(Nc3ccc(C)c(C)c3)nc(N)c2cc1OC	-16%	4%	-7%	-2%	?	-13%
COc1cc2c(cc1OC)/C(=C/c1ccc(Br)cc1)C(=O)OC2	-5%	2%[46.1 µM]	-3%	16µM*	-3%	-3%
O=C(c1ccc2ccccc2c1)C1CCCN(C(=O)c2cccnc2)C1 (configuration not stated)	-1%	2%	?	3%	-21%	23%
CCOC(=O)c1cnc(-n2nc(C)cc2C)nc1NC	4%	-8%	-4%	4%	32µM*	11%
CCOc1ccc(NC(=O)CCN2CCN(S(=O)(=O)c3cc(Cl)ccc3OC)CC2)cc1	1%	0%	2%	0%	28µM*	-4%
SMILES	GRP78 ERSR act	TCR activator	MBNL1 CUG block	Mito fusion yeast	ClpP mod	AT treatment
COc1ccccc1C(=O)c1c(C)c(CCC#N)n2ccccc12	-3%	7%	?	?	nt	-3%
O=C(NCc1ccccc1Cl)c1cc2cccc3c2n1CCS3	-4%	nt	nt	nt	28µM*	nt
Cn1c(=O)[nH]c(=O)c2c1nc(Br)n2CCC(=O)c1ccccc1	-2%	4%	-4%	-1%	28µM*	-7%
CCc1ccc(NC(=O)CSc2nnc(-c3ccccn3)n2C)cc1	-2%	-1%	3%	1%	2%	2%
c1ccc(-c2csc3ncnc(-n4cnc5ccccc54)c23)cc1	-2%	2%	-16%	4%	?	0%
Cc1cccc(-c2noc(-c3ccc(Cl)cc3[N+](=O)[O-])n2)c1	3%	5%	nt	6%	-1%	2%
CCOC(=O)C1CCN(C(=O)COC(=O)c2oc3ccc(OC)cc3c2C)CC1	0%	-3%	nt	12%	4%	5%
COc1ccc(OC)c(S(=O)(=O)NCCCn2ccnc2)c1	-2%	-5%	1%	5%	-3%	-5%
Fc1ccc(-n2cc(-c3ccccc3)c3c(NCCc4ccccc4)ncnc32)cc1	-2%	nt	nt	nt	32µM*	nt
O=C1c2ccccc2C(=O)N1CSc1nnc(Nc2ccccc2)s1	0%	5%	-6%	5%	nt	-5%
Cc1c(NC(=O)COC(=O)c2ccccc2Cl)c(=O)n(-c2ccccc2)n1C	-2%	-5%	-3%	-1%	nt	1%
COc1ccc(-c2cc3ccccc3oc2=O)cc1NC(=O)c1ccc(Br)o1	-6%	-1%	-2%	4%	-28%	7%
O=C(CN1CCCC1)N1CCCc2c1c(=O)oc1ccc(OCc3ccccc3)cc21	-4%	1%	?	0%	32µM*	-1%
COc1ccc(C(C)=O)cc1CSc1nnc(Nc2ccccc2C)s1	-4%	-3%[46.1 µM]	2%	?	1%	14%
C=CC[C@@H]1Cc2c(Br)ccc(Br)c2[C@@H](CC=C)N1	-4%	2%[46.1 µM]	2%	-1%	-18%	40µM*
COc1ccc(NC=O)c(C(=O)CCNC(C)=O)c1	-3%	nt	nt	nt	nt	nt
Clc1cccc(-c2cc3nc4c(c(N5CCOCC5)n3n2)CCCC4)c1	3%	-9%	0%	22%	32µM*	13%
C[N+](C)(C)c1ccc(/C=C/c2ccnc3ccccc23)cc1	-7%	nt	nt	nt	?	nt
C[N+]1(CC(=O)c2ccc(Cl)c(Cl)c2)CCOCC1	-6%	nt	nt	nt	-1%	nt
COc1ccc2cc3cc(C(=O)NCc4ccc5c(c4)OCO5)oc3nc2c1	2%	2%	14%	-3%	14µM*	5%
COc1ccccc1N1CC(C)(C)C(=O)N(C(=O)c2ccc(Cl)cc2)C1=S	19%	0%	-8%	2%	1%	?
N#Cc1nc(-c2ccccc2Cl)oc1N1CCOCC1	3%	-8%	2%	5%	8.9µM*	-8%
Cc1cc(C)c2nc(Cl)c(CN(Cc3ccco3)C(=O)Nc3ccccc3C)cc2c1	-3%	-1%	-11%	7.1µM*	-14%	nt
COc1ccc(N2CCN(S(=O)(=O)CCNC(=O)COc3ccccc3)CC2)cc1	-4%	-2%	nt	-5%	18µM*	0%
